Where “and” joins values, the source holds several entries; their conditions need not be identical. Identical values can stand only once. Screen size: about 300,000 compounds; about 37,000 (12%) were called active. This excerpt belongs to a sample that is enriched for actives. A number with no mark means an inactive call. Cut-off read from the data, not from the text of the source: active = max response mostly above about 13% (no sharp cut-off); inactive = mostly below about 14%.
Assay: Cycloheximide Counterscreen for Small Molecule Inhibitors of Shiga Toxin; note: read at 38.3 µM for the half of the compounds with a filed dose; 0% is about no effect
Conditions: cell reporter, cycloheximide protein synthesis inhibition counterscreen; hits give high values

SMILES | max response
COc1cccc(CN2CCN(Cc3ccc4cccc(F)c4n3)CC2CCO)c1 (stereo not drawn) | -3.47%
COc1ccccc1CC(=O)Nc1ccc([N+](=O)[O-])cc1OC | -1.19%
CCn1c(=N)n(CC(=O)c2cccc(OC)c2)c2ccccc21 | 35.3% (active)
O=C(c1cc(-c2ccc(O)cc2)on1)N1CCCc2ccccc21 | 32.9% (active)
Cc1ccc(S(=O)(=O)c2c(COC(=O)c3cccc(Cl)c3)c(-c3ccccc3)nn2C)cc1 | -6.17%
O=S(=O)([N-]c1nc2ccccc2nc1-[n+]1ccc(Cc2ccccc2)cc1)c1ccc(Br)s1 | 10.5% (active)
CCCC[C@]12Cc3cc(OC)c(OC)cc3C(O1)C1=C(CC3(CCCCC3)OC1=O)O2 | -1.97%
CC1CCN(CC(O)COc2ccc(C(=O)c3ccccc3)cc2)CC1 (stereo not drawn) | -1.82%
Cc1ccoc1C(=O)Nc1cccc(Oc2ccccc2)c1 | 62.1% (active)
COc1ccc(CCNC(=O)NS(=O)(=O)c2ccc(C)cc2)cc1OC | -2.33%
COc1ccc(C(=O)OCC(=O)Nc2cccc(C(C)=O)c2)cc1OC | 9.48%
Cc1sc(NC(=O)C2C3CCC(O3)C2C(=O)O)c(C(=O)OC(C)C)c1-c1ccc(Cl)cc1 (stereo not drawn) | -2.64%
O=C1Nc2cc(Cl)c(Cl)cc2N(O)N1c1ccccc1Cl | 4.44%
O=C(Nc1ccccc1[N+](=O)[O-])C1C(c2ccccc2)=C1c1ccccc1 | -1.97%
COc1cccc(NC(=O)CN2CCN(CC(=O)Nc3ccccc3Cl)CC2)c1 | -0.686%
CCC1Oc2ccccc2N(CC(=O)NCCCN2CCN(CC)CC2)C1=O (stereo not drawn) | -1.43%
COCCCNC(=O)C1CC(=O)N(CCc2ccc(F)cc2)C1 (stereo not drawn) | -0.645%
COC(CNC(=O)c1ccc2c(c1)ncn2-c1cc(C)cc(C)c1)OC | -5.14%
CCN(CC)CCCNC(=O)c1cn(C)c2ccc(S(=O)(=O)N(C)C3CCCCC3)cc2c1=O | -5.84%
Cc1cc(NC(=O)CSc2nc3cc(Cl)ccc3c(=O)n2Cc2ccco2)no1 | 1.42%
CC(C)(C)OC(=O)NNc1c2ccccc2nc2ccccc12 | 11.3% (active)
Cc1[nH]nc(-c2ccc(OCc3cnn(-c4ccccc4)c3)cc2O)c1Oc1ccc(Cl)cc1 | 0.856%

SMILES | max response
COC(=O)c1cccnc1NC(=S)NC(C)C | 3.9%
Cc1noc(C)c1-c1ccc2ncnc(NCc3ccc(F)c(F)c3)c2c1 | -5.05%
Cc1nc(N2CCN(c3ccccn3)CC2)c2c(C)c(C(=O)Nc3ccc(F)cc3)sc2n1 | 1.78%
CCNS(=O)(=O)c1ccc(CCC(=O)N2CCN(c3ccc(OC)cc3)CC2)cc1 | 2.4%
CCN(CC)C(=O)Oc1ccc(OC(=O)N(CC)CC)cc1 | 19%
Cc1ccc(N2C(=O)C3C4C=CC(CC4)C3C2=O)cc1Cl (stereo not drawn) | 0.718%
COc1ccc(CN(Cc2ccc(OC)cc2)C(=O)c2cccs2)cc1 | 4.04%
CC(C)(C)NC(=O)NC(=O)COC(=O)C1c2ccccc2Oc2ccccc21 | 0.419%
O=C(Nc1ccc([N+](=O)[O-])cc1)OCCc1ccccn1 | 19% (active)
CCOC(=O)c1c(NC(=S)NC)sc2c1CCCC2 | 20.2%
Cc1ccc2nc(COc3ccc(N(C)S(=O)(=O)c4ccccc4)cc3)cc(=O)n2c1 | -1.15%
CCN(CC)S(=O)(=O)c1ccc(N2CC(C(=O)NCc3cccnc3)CC2=O)cc1 (stereo not drawn) | -8.09%
COc1ccc(-n2c(SC)nc(O)cc2=O)cc1 | -4.06%
O=C(COc1ccc(S(=O)(=O)N2CCOCC2)cc1Cl)N1CCOCC1 | -5.7%
COc1cc(NS(=O)(=O)c2ccc(NC(=S)NC(=O)c3ccccc3)cc2)nc(OC)n1 | -6%
O=C(NC(=S)NC1CCSC1=O)c1ccccc1F (stereo not drawn) | 24.5% (active)
COc1ccc(OCCCON2C(=O)c3ccccc3C2=O)cc1 | -3.07%
NC(=O)c1c(NC(=O)c2ccccc2)sc2c1CCCC2 | 31.6% (active)
COC(=O)c1ccc(Nc2ncnc3sccc23)cc1 | 39.2% (active)
COc1ccc(-c2cc(C(=O)n3cnc4ccccc43)c3ccccc3n2)cc1 | 16.1%
Cc1cc(=O)oc2c3c(cc(OCC(=O)N[C@H](C(=O)O)c4ccccc4)c12)OC(C)(C)CC3 | -1.78%
Cc1c(C(=O)NC2CCCCC2)oc2ccccc12 | 39.2% (active)

SMILES | max response
Cc1noc(NS(=O)(=O)c2ccc(NC(=O)c3oc4ccc(F)cc4c3C)cc2)c1C | -2.38%
CCOC(=O)c1ccc(NC2Nc3cc(C)nn3S2)cc1 (stereo not drawn) | 5.82%
O=C(Cc1c[nH]c2ccccc12)N/N=C/c1cccc(F)c1 | 11.5%
C/C(CC(=O)N1CCN(C=O)CC1)=N\NC(=O)c1ccc(Br)cc1 | 7.55%
COC(=O)c1cc(NC(=O)c2cc(C(C)(C)C)nn2Cc2cccc(C)c2)ccc1N1CCOCC1 | -3.1%
N/C(=N\OC(=O)Cc1ccccc1[N+](=O)[O-])c1ccc(Br)cc1 | 11.4%
COc1cccc(NC(=O)CN(C)C(C)C(=O)Nc2ccc(C#N)cc2)c1 (stereo not drawn) | 11.8%
O=C(Nc1ccccc1-c1ccccc1)c1cccs1 | 5.16%
COC(=O)c1ccc(OC(=O)c2nn(C)cc2Cl)c(OC)c1 | 8.01%
O=C(NCCCn1ccnc1)c1cc(-c2ccccc2)on1 | 27.9% (active)
O=C(C1CCN(c2nnc(-n3cccc3)s2)CC1)N1CCc2ccccc2C1 | -2.9%
N=C1C(c2nc3ccccc3[nH]2)=C(O)CN1NC(=O)c1c[nH]c2ccccc12 | 6.82%
COc1cc(C(=O)N/C(=C\c2cn(C)c3ccccc23)C(=O)N2CCOCC2)cc(OC)c1OC | -5.05%
COc1ccc(NC(=S)N2N=CCC2c2ccccc2)cc1 (stereo not drawn) | 36.2% (active)
COc1cccc(NC(=O)CN(C)C(=O)Cc2ccc(Cl)cc2Cl)c1 | -1.79%
CSc1cccc(NC(=S)N(Cc2ccccc2)Cc2ccccn2)c1 | 7.83%
CCc1ccc(Nc2ncc3c(n2)CC(c2ccco2)CC3=O)cc1 (stereo not drawn) | 26.7% (active)
CCOC(=O)CSc1nnc(NC(=O)C2CC(=O)N(c3ccc(F)cc3)C2)s1 (stereo not drawn) | 4.08%
CN(C)C(=O)c1coc2nc3ccccc3nc12 | 4.74%
COc1ccc2c3c1O[C@H]1C[C@@H](O)C=C[C@@]31CCN(C)C2 | -0.885% and -4.86%
Cc1ccc(NC(=S)N(CCCN2CCC(C)CC2)Cc2ccco2)cc1 | -1.16%
COc1ccccc1Nc1ncc(C(C)=O)c(C)n1 | 17% (active)

SMILES | max response
S=C(Nc1ccc(Br)cc1)NC1CCN(Cc2ccccc2)CC1 | -1.87%
COc1cc(NC(=O)c2ccc3c(c2)OCO3)ccc1NC(=O)c1cccs1 | 17.8% (active)
CN(C)C(=S)Nc1ccc(Br)cc1Cl | -1.09%
Cc1noc(/C=C/c2ccco2)c1S(=O)(=O)N1CCC(C(=O)Nc2ccc(Cl)cn2)CC1 | 14.7%
Oc1cccc2ccc(/C=C/c3ccc(Br)s3)nc12 | 56.7% (active)
Cc1cc(N2CCN(c3ccccc3)CC2)nc(N2CCOCC2)n1 | -2.2%
Cc1cc(-n2nc(C)cc2C)n2nc(C)c(-c3ccccc3)c2n1 | -1.22%
Cc1c(N=Nc2ccc(N(C)C)cc2)c(=O)n(-c2ccccc2)n1C | 24.4% (active)
CC(C)OCCCNC(=O)CNC(=O)c1cccs1 | -3.03%
Cc1cc(/C=N/Nc2ccc([N+](=O)[O-])cn2)c(C)n1-c1cccc(C(=O)O)c1 | 27.7% (active)
O=C(Nc1ccccc1F)c1ccccc1-c1ccc(C(F)(F)F)cc1 | -2.22%
COc1ccc(C(C)NC(=O)C2CCCC2)cc1 (stereo not drawn) | -0.457%
OCCN1CCN(C(=S)c2ccc(-c3ccccc3)cc2)CC1 | -2.28%
COc1ccc(C)cc1S(=O)(=O)NCCc1ccccc1 | -1.77%
CC1(C)N=C(c2ccccn2)C(C)(C)N1O | -7.15%
Cn1c(=O)n(Cc2ccco2)c(=N)c2c3c(sc21)CCCC3 | -4.49%
COc1cccc(NC(=O)Cn2cnc3sc(C)c(S(=O)(=O)N4CCN(C)CC4)c3c2=O)c1 | -1.26%
CC(=O)N1CCN(CC(=O)Nc2ccc(C)c(F)c2)CC1 | -6.08%
COc1ccc(S(=O)(=O)N2CCN(C(=O)N(C)C)C2C)cc1 (stereo not drawn) | -6.24%
O=C(CNC(=O)c1cccs1)N/N=C/c1cccc(Br)c1 | -3.86%
Cc1cccc(NC(=S)NCCc2ccc(F)cc2)c1C | 6.6%
O=C(Nc1ccccc1N1CCCCC1)c1cccc(F)c1 | 3.77%

SMILES | max response
O=C1C2CCCN2C(=O)N1CCCCN1CCN(c2cccc(C(F)(F)F)c2)CC1 (stereo not drawn) | -0.302%
CCc1nc2sc(C(=O)O)c(N)c2c2c1CCCC2 | -1.77%
NC1=NC[C@@H](Cc2ccc(O)cc2)N1CC1CCCCC1 | -4.36%
CCN(CC)C(=O)C(=O)c1cn(CC(=O)NCc2ccc3c(c2)OCO3)c2ccccc12 | -2.04%
O=C(NNc1ncnc2c1cnn2-c1ccccc1)c1ccco1 | 9.27%
CC(C)(C)C1CCC(=NNC(=O)c2cc(-c3ccccc3)n[nH]2)CC1 (stereo not drawn) | 5.64%
Cc1ccc(CN2C(=O)N/C(=C/c3cc(C)n(-c4ccccn4)c3C)C2=O)cc1 | 33.6% (active)
CCOc1cccc(/C=N/NC(=S)NCCN2CCOCC2)c1O | 9.08%
O=C(CSc1nnnn1C1CCCC1)Nc1ccc2c(c1)OCCO2 | 20.7% (active)
Cc1nnc(SCC(=O)Nc2ccc(S(=O)(=O)Nc3ccc(Cl)nn3)cc2)s1 | -1.1%
N#Cc1ccc(C(=O)Nc2nc(-c3cccs3)c(C(=O)C(F)(F)F)s2)cc1 | 0.458%
CCC(CC)C(=O)Nc1c2c(nn1-c1ccc(C)cc1)CS(=O)(=O)C2 | -1.32%
COC(=O)CNC(=O)c1ccccc1F | -2.02%
COc1cccc(NC(=O)COC(=O)CCOc2ccccc2OC)c1 | -1.24%
O=C(O)CC(c1ccccc1F)N1Cc2ccccc2C1=O (stereo not drawn) | -3.84%
CC(=O)Nc1ccc(S(=O)(=O)Nc2nccc(/C=C/c3ccccc3F)n2)cc1 | -1.75%
CCCC(=O)N=c1sc2cccc(F)c2n1C | -3.69%
CCC(=O)Oc1cccc(C(=O)Nc2ccc(-c3nnc(-c4ccco4)o3)cc2)c1 | 35.2% (active)
O=C(NCc1ccc(Cl)cc1)C1CCN(S(=O)(=O)c2cccs2)CC1 | -3.46%
Cc1ccc(NC(=O)C(=O)NCc2ccco2)c(C)c1 | 41.1% (active)
